Reference: PubChem BioAssay (NCI)
The panel holds about 83,000 compounds, 20% with a hit somewhere; the sample as a whole holds those more often.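 Interpretation: 100, growth as untreated; towards 0, rising growth inhibition; 0, no net growth; 0 to -100, cell death. Compounds scoring below 10 were considered active.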 A number with no mark means an inactive call. The source made the active and inactive calls.

System: NCI-H460 lung
Assay: NCI-60 one-dose screen, 48 h (100 = growth as untreated, 0 = no growth, -100 = all killed)
Settings: 10 µM unless noted
Description: Growth inhibition of the NCI-H460 human Non-Small Cell Lung tumor cell line is measured as a screen for anti-cancer activity. Cells are grown in 96 well plates and exposed to the test compound for 48 hours. Compounds are tested at a single concentration, which is 10^-5 M for most compounds. The reported endpoint is percent growth (GI% or GIPRCNT), where numbers from 0 - 100% represent growth inhibition, and numbers from -100% - 0 represent cell death. For example, a value of 40 represents 60% growth inhibition. A value of 0 means no net growth occurred over the course of the experiment. A value of -40 indicates 40% of cells at the beginning of the experiment died by the end of the experiment. A value of -100 means all cells are dead at the end of the experiment.
NCI-60 Human Tumor Cell Lines Screen was performed using the standard one-dose NCI protocol, which is described in more detail at https://dtp.cancer.gov/discovery_development/nci-60/default.htm.
Compounds with GIPRCNT values below 10 were considered active. Activity score was based on GIPRCNT using the following formula: […]
Score is 0 for GIPRCNT values of 100 or above, 50 for GIPRCNT values of 0, and 100 for GIPRCNT values of -100.

In order of falling growth:
1. CCOc1ncc([N+](=O)[O-])c(OCC)n1  113%
2. O=C(/C=C/c1cn(-c2ccccc2)nc1-c1ccccc1)CCC(=O)NO  113%
3. COc1ccc2c(c1)CC[C@@H]1[C@@H]2CC[C@]2(C)C3C(=CC(COC(C)=O)C4C(=O)N(c5ccc(Cl)cc5)C(=O)C43)C[C@@H]12 (stereo not given in full)  110%
4. COc1c2c(cc3c1C(=O)N[C@@H]1[C@@H](O)[C@@H](O)[C@H](O)C[C@@H]31)OCCO2  109%
5. COc1ccc(-c2cc(C(=O)N3N=C(c4ccc(N)cc4)CC3c3ccc(Cl)cc3)c3cc(OC)ccc3n2)cc1 (stereo not given)  105%
6. O=C1/C(=C/c2ccccn2)SC(=S)N1N1CCOCC1  104%
7. Cc1cccc(N=Nc2cccc(C)c2)c1  102%
8. O=C1O[C@@H](c2ccccc2Cl)[C@@H]2c3cc4c(cc3CCN12)OCO4  101%
9. CCOC(=O)NC(=S)n1oc(=O)c2ccccc21  101%
10. C=C[C@@]1(C)CC(=O)[C@@H](C(C)(C)c2cn(C)c3ccc(Br)cc23)C[C@@H]1O[Si](C)(C)C(C)(C)C  101%
11. O=C(Nc1ccc(Oc2cccc(Cl)c2)c(Cl)c1)c1cccnn1  99.8%
12. O=S(=O)(Nc1cc(Sc2nc3ccccc3s2)c(O)c2ccccc12)c1ccc2ccccc2c1  99.7%
13. CS(=O)(=O)Nc1cc(-c2ccc3ncnc(Nc4ccc5c(cnn5Cc5ccncc5)c4)c3c2)cnc1Cl  97.2%
14. COc1ccc(C2C3=C(COC3=O)N(CCO)c3cc4c(cc32)OCO4)cc1OC (stereo not given)  95.8%
15. O=C(c1ccc(Br)cc1)C(Br)C(c1ccc(Cl)cc1)C(c1ccccc1)[N+](=O)[O-] (stereo not given)  95.5%
16. O=C1/C(=C/c2cccc(Br)c2)COc2ccc(O)cc21  92.2%
17. COC(=O)/C=C1/SC(=NCc2ccccc2)N(CCc2c[nH]c3ccccc23)C1=O  91.8%
18. Cc1[nH]n(-c2cccc(Cl)c2)c(=O)c1/C=C1\C=c2ccccc2=CC1=O  79%
19. CN1C(=O)/C(=C/c2ccc(C(=O)Nc3ncc(Cc4cc(Cl)ccc4Cl)s3)cc2)SC1=S  73.7%
20. C[C@H](c1nc2ccc(C#N)cc2[nH]1)[C@H]1CC[C@H]2[C@@H]3CCC4=CC(=O)CC[C@]4(C)[C@H]3CC[C@]12C  64%
21. O=C(NCCNC(c1ccccc1)C(NCCNC(=O)c1ccccc1)c1ccccc1)c1ccccc1 (stereo not given)  59.6%
22. c1ccc(-c2nc3ccccc3[nH]2)c(OCCCCCOc2ccccc2-c2nc3ccccc3[nH]2)c1  59.6%
23. O=S(=O)(N=C1C(Cl)=C(Cl)C(=NS(=O)(=O)c2ccccc2)C(Cl)=C1Cl)c1ccccc1  39.1%
24. Cn1cc(-c2nc3c(F)cc4[nH]ncc4c3c3c2CCCC3)c(C(F)(F)F)n1  37.5%
25. N=C(N)c1ccc(OCCSCCOc2ccc(C(=N)N)cc2)cc1  27.1%
26. Cc1cccc(N2C(=O)/C(=C/C(Cl)=C/c3ccc([N+](=O)[O-])cc3)SC2=S)c1C  21%
27. CC(C)=CC(=O)N[C@H]1CC[C@]2(C)C3CC[C@]4(C)C(C(C)N(C)C)=CCC4C3CCC2[C@H]1O (stereo not given in full)  18.6%
28. COCC(=O)Oc1cc(-c2ccc(C)cc2C)c(OC(=O)COC)c(-c2ccc(C)cc2C)c1  17.4%
29. CCNC(=O)N1CCc2c(Br)c3c(c(OC)c2C1Cc1ccc(OC)cc1)OCO3 (stereo not given)  15.2%
30. O=C(Oc1ccc2c(c1)sc1nc(-c3ccccc3)[nH]c(=O)c12)C(F)(F)F  13%
31. c1csc(-c2cn3nc(-c4c[nH]c5ccccc45)sc3n2)c1  11.2%
32. COC(=O)c1c2c(c(C)[n+]([O-])c1C)C(=O)C(NCc1ccccc1)=CC2=O  11%

For `ClC(Cl)c1nc(-c2ccccc2)n2nc(-c3ccccc3)cc2n1`, the growth was -58.2% (active).
With `CC(=O)c1c(Nc2cccc(F)c2)[nH]c2c(Cl)cc(Cl)c(Cl)c2c1=O` the growth was 3.6% (active).
In the case of `Fc1ccc2[nH]cc(-c3nc(-c4c[nH]c5c(Cl)nccc45)cs3)c2c1`, the growth is reported as 4.9% (active).
For `Cc1ccc(NC(=O)c2sc3nc(C)c(C(O)c4ccccc4)cc3c2N)cc1` (stereo not given), the growth was 2.88% (active).
With `Cc1c2cnccc2c(C)c2c1c1cc(CO)ccc1n2C` the growth was -32.5% (active).
`CCCCCc1ccc(S(=O)(=O)Nc2cc(-c3csc(NC(C)=O)n3)ccc2N2CCN(C)CC2)cc1` was tested, and the growth was -11.4% (active).
With `COc1ccc(C(O)c2cc3c(N)c(C(=O)Nc4cccc5ccccc45)sc3nc2C)cc1` (stereo not given) the growth was -20.2% (active).
In the case of `FC(F)(F)c1[nH]ncc1-c1nc2ccc3[nH]ncc3c2c2c1CCCC2`, the growth is reported as 5.86% (active).
